# High-throughput results deposited in PubChem BioAssay by National Center for Advancing Translational Sciences (NCATS).
# Only some compounds are listed: those with a hit (about 9% of all), similar ones and a draw of the others.
# KinaseGlo FLuc = blocks Kinase-Glo luciferase, a counter-screen artifact. Q27757. Kinase-Glo luciferase, ATP luminescence, 8 min. Potency, µM (series often up to 38.3 µM), for inactives: top-dose activity change, negative = inhibition, most hits filed as inhibitors. 200,000 compounds, 0.28% hits; also: nearly all actives have a fitted effect of over 60% in size
#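 Inhibition of Kinase-Glo luciferase light generation was assessed at 10 uM ATP in pH 7.2 imidazole buffer, with luminescence measured after eight minutes at ambient temperature.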
# IMPase Li inh = IMPase inhibition in cells with lithium potentiation; CHO-M1 cells, IP1 TR-FRET (IP-One), carbachol + lithium; AID 1457; Potency, µM (series often up to 59.4 µM), without a hit: at the highest dose activity, negative = IMPase inhibition, most hits filed as inhibitors; 210,000 compounds, 0.35% hits;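 also: IP1 builds up when IMPase is blocked and the TR-FRET signal falls; plate controls were basal vehicle for no effect and high inhibitor control for full effect; nearly all actives have a fitted effect of over 50% in size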
#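 IP1 accumulation measured by competitive TR-FRET in lysed CHO-M1 cells after 30 min compound exposure at 37C, with a small lithium addition to potentiate weak responses. Hill-equation AC50 from ratio and donor-channel data.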
# LMNA splice mod = changes lamin A minigene splicing in HeLa cells. 200,000 compounds, 0.01% hits. HeLa LMNA splicing GFP/RFP minigene ratio, 48 h. Potency, µM (series often up to 46.1 µM), without a hit: at the highest dose ratio change, negative = inhibition, usual class: inhibitors. AID 1487; active = well fitted inhibition curve with a large enough effect in the signal ratio, with a control signal flat, not every such curve was filed as active; inconclusive = small, poorly fitted or top-dose-only effect, or effect the other way, or a change in a side signal; the % refers to the signal ratio
#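 S3 HeLa stable clones carrying a lamin A-EGFP splicing minigene plus DsRed2 were seeded at 600 cells/well in Opti-MEM with 2% FBS, pin-dosed and incubated 48 h at 37°C. Acumen cytometry (488 nm) gave the GFP/RFP total-intensity ratio.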
# ALDH1A1 block = ALDH1A1 (human) enzyme inhibition | Potency, µM (highest dose often 75.3 µM), inactives show top-dose activity, negative = inhibition, hits mostly inhibitors | Purified ALDH1A1, NADH fluorescence, propionaldehyde substrate | 220,000 compounds, 7.3% hits; active = well fitted inhibition curve with a large enough effect, not every such curve was filed as active; inconclusive = small, poorly fitted or top-dose-only effect, or another doubt; inactive = no such curve, though single readings can be large or run the other way;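 also: plate controls were no enzyme wells and a reference inhibitor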
# Target sequence (P00352 whole entry, looked up): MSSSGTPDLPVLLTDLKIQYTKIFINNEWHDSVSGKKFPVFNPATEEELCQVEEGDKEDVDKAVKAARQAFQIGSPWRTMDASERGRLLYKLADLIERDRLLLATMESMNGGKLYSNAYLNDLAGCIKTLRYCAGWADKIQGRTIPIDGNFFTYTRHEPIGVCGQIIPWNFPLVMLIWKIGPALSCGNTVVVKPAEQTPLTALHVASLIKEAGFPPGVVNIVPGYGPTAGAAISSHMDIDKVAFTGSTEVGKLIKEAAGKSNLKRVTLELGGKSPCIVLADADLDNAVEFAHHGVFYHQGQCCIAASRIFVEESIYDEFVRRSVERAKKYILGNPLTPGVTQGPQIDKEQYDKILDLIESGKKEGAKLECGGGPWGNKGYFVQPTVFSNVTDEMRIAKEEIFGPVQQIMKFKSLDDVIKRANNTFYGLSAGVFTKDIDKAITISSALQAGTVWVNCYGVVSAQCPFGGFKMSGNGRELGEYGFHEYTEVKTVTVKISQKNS
# HPGD inh = HPGD (human) dehydrogenase inhibition | 150,000 compounds, 4.3% hits | P15428 | Potency, µM, for the others: top-dose activity change, negative = inhibition, actives largely listed as inhibitors | purified HPGD, NADH fluorescence kinetic, PGE2 substrate | AID 894; active = well fitted inhibition curve with a large enough effect, not every such curve was filed as active; inconclusive = small, poorly fitted or top-dose-only effect, or another doubt; inactive = no such curve, though single readings can be large or run the other way
# Target sequence (P15428 whole entry, looked up): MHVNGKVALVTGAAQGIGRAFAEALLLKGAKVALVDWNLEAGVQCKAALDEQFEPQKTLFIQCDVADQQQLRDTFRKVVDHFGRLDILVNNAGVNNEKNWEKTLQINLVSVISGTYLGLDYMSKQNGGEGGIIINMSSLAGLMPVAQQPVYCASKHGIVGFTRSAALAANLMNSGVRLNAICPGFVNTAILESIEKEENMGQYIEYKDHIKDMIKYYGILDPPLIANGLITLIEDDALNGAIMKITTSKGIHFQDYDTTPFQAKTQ
#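 NADH formation kinetics: reaction with 30 uM PGE2 and 1 mM NAD+ (final), 20 nM enzyme, Tris-HCl pH 8 with Tween 20, after 15 min compound preincubation at room temperature. Fluorescence change, last versus first of five reads.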
# * = called active by the depositor; ? = inconclusive; . = no result shown; [ ] = dose if it differs, or a comment. Unless noted, calls follow the shape of the dose curve; as a rule, active = well fitted curve in the direction sought with a large enough effect; inconclusive = small, poorly fitted or top-dose-only effect, or another doubt; inactive = no such curve, though single readings can be large; an effect the other way counts as inactive or inconclusive. Unless noted, % is scaled to controls: 0 for no effect and ±100 for the full control effect; potency is read from the fitted curve at half-maximal effect.
SMILES,KinaseGlo FLuc,IMPase Li inh,LMNA splice mod,ALDH1A1 block,HPGD inh
CCNC(=S)N=Nc1c(O)n(Cc2ccc(Cl)cc2)c2ccccc12,11.4%,2.8%,?,3.55µM*,-22.4%
O=[N+]([O-])c1ccc(COc2cccc(CNc3ccc(F)cc3)c2)cc1,4.5%,26.7%,?,14.1µM*,-7.6%
O=C(COC(=O)c1cc[n+]([O-])cc1)Nc1ccccc1Sc1ccccc1,0.2%,17.6%,-7.1%[46 µM],11.2µM*,.
CCn1cc(C(=O)NCc2ccco2)c(=O)c2cc(S(=O)(=O)N3CCCC3)ccc21,3.5%,6.2%,.,25.1µM*,.
COc1ccc(Cc2nn3c(-c4cc(OC)c(OC)c(OC)c4)nnc3s2)cc1,0.4%,30.5%[38.3 µM],?,11.2µM*,22.4µM*
CCCN1C/C(=C/c2cccc([N+](=O)[O-])c2)C(=O)/C(=C/c2cccc([N+](=O)[O-])c2)C1,-3.6%,-23.3%[38.3 µM],3.1%,20µM*,-14.4%
CC(C)CC(N)C(=O)NC(C)C(=O)O (stereo not drawn),-2.6%,-2.2%,8.1%,4.0%,-13.4%
O=C(NNc1ccccc1[N+](=O)[O-])Nc1ccc(Cl)c(Cl)c1,2.4%,-0.6%,?,?,-18.6%
COC(=O)c1cc(OC)c(OC)cc1NC(=S)N1CCN(c2ccccn2)CC1,2.8%,4.8%,.,?,.
COc1ccc(/C=C/C(O)=C(\C#N)c2nnc(N3CCOCC3)n2-c2ccccc2)cc1OC,3.2%,20.1%,.,12.6µM*,.
COc1ccc(-n2c(C)cc(C=O)c2C)cc1Cl,-0.2%,7.7%[38.3 µM],6.1%,1µM*,17.8µM*
O=C(CSc1nnnn1C1CCCCC1)Nc1ccccc1N1CCOCC1,1.7%,1.4%,.,28.2µM*,.
CC(C)C(=O)Nc1sc2c(c1-c1nc3ccccc3[nH]1)CCCC2,-0.5%,-5.7%[38.3 µM],4.8%,?,?
O=C(Cn1nnc(-c2ccccc2)n1)N/N=C/c1cc([N+](=O)[O-])ccc1O,2.9%,-6.9%,-10.6%,?,14.1µM*
COC(=O)c1ccc(CSc2nc3ccc(S(=O)(=O)N4CCOCC4)cc3[nH]2)cc1,2.4%,11.0%,2.3%,-4.0%,28.2µM*
Cc1ccc2c(c1)C(=O)C(=O)N2CC(=O)Nc1ccc(N2CCOCC2)cc1,0.4%,-7.8%,.,8.91µM*,.
CN(C)c1ccc(O)c2c1C[C@@H]1C[C@H]3C(N(C)C)C(=O)C(C(N)=O)=C(O)[C@@]3(O)C(=O)C1=C2O (stereo partly drawn),-10.3%,.,.,-1.1%,28.2µM*
Cc1ccc(C)[n+](CC(=O)N2CCCCC2)c1,2.8%,9.2%,?,4.0%,.
Cc1ccc(-c2nc3cnccn3c2Nc2ccc3c(c2)OCO3)o1,1.7%,49.9%[38.3 µM],-9.3%,14.1µM*,-28.6%
CCc1ccc(S(=O)(=O)NC(=S)Nc2ccccc2)cc1,.,.,.,31.6µM*,.
CC(C)n1c(=S)[nH]c2c1c(=O)[nH]c(=O)n2C,-6.2%,2.0%[38.3 µM],10.3%,2µM*,8.91µM*
CC(C)Cn1[nH]c2c3c(ccc2c1=O)C(=O)c1ccccc1C3=O,-14.0%,50.6%[38.3 µM],-10.1%,?,2µM*
O=C(C1CCN(C2CC(=O)N(c3ccc(F)cc3)C2=O)CC1)N1CCOCC1 (stereo not drawn),-5.3%,6.8%[38.3 µM],2.4%,7.08µM*,-6.5%
COc1ccc(OC)c(-n2nnnc2SCC(=O)N2CCN(C(=O)c3ccco3)CC2)c1,-0.5%,-2.4%,1.0%[46 µM],?,.
CC(C)c1[nH]nc2c1C(C1C=CCCC1)C(C#N)=C(N)O2 (stereo not drawn),.,.,?,14.1µM*,.
SMILES,KinaseGlo FLuc,IMPase Li inh,LMNA splice mod,ALDH1A1 block,HPGD inh
Cc1nc(NC(=S)NC(=O)c2cccs2)sc1C(=O)N(C)C,12.3%,19.3%[38.3 µM],26.0%,4.47µM*,22.4µM*
O=[N+]([O-])c1ccc(C=Nc2ccc(Cl)c([N+](=O)[O-])c2)s1,-0.5%,14.2%,?,14.1µM*,.
CC1CCN(c2ccc(NC(=S)NC(=O)c3ccco3)cc2)CC1,0.4%,1.3%[38.3 µM],4.8%,?,-25.9%
FC(F)(F)c1ccccc1-c1cncnc1NCCc1cnc[nH]1,1.0%,5.6%,7.3%,4.9%,-13.0%
O=C(c1cccnc1)N1CCC(Oc2ccc(C(=O)N3CCCCO3)cc2)CC1,-6.4%,-3.1%,29.9%[46 µM],?,.
O=C(c1ccco1)N1CCC2(CCCN(c3ncccn3)C2)CC1,-2.9%,?,.,?,-13.9%
Cc1ccc(CN/C=C/C(=O)c2ccc(Br)cc2)cc1,-2.7%,8.9%[38.3 µM],?,15.8µM*,?
CCOC(=O)c1ccc(NC(=O)c2cnn(-c3ccc(C)cc3C)c2C2CCN(C(=O)OC(C)(C)C)CC2)cc1,.,.,-6.2%[46 µM],.,.
Cc1nc2ccccc2n1C(=O)c1cc(-c2ccc(Br)cc2)nc2ccccc12,3.9%,-36.0%[38.3 µM],4.2%,-11.8%,-19.8%
COC(=O)c1ccc(NC(=O)CN2CCN(c3ccccn3)CC2)cc1,1.9%,2.2%,.,3.6%,.
COc1ccc(CN2CCN(C(=O)c3cccnc3)CC2)cc1Br,-1.5%,-12.8%[38.3 µM],-4.2%,?,-4.7%
O=C1NC(=NCc2ccccc2)S/C1=C/c1ccc(O)cc1,-36.8%,-6.9%,-11.6%,-7.7%,2.82µM*
COc1ccc(S(=O)(=O)NNC(=O)C2CC(c3cccnc3)=NO2)cc1 (stereo not drawn),1.9%,1.6%,.,8.9%,.
Cn1ncc(Br)c1C(=O)NC1C2CC3CC(C2)CC1C3 (stereo not drawn),-5.7%,1.9%,?,-14.0%,-4.7%
Cc1cccc(/C(N)=N/OC(=O)CCCN2C(=O)c3ccccc3C2=O)c1,-6.5%,-2.9%[38.3 µM],9.5%,-0.5%,-24.4%
CC1=CC(=C(C#N)C#N)C=C(C)N1CCC(C)C,-1.8%,0.9%,?,28.2µM*,.
Cc1ccc(/C=N/n2c(C3CCCCC3)n[nH]c2=S)s1,4.5%,3.4%,-9.2%,-3.4%,11.2µM*
COC(=O)c1ccc(CN2CCN(Cc3ccc(F)cc3)C(CCO)C2)cc1 (stereo not drawn),5.3%,11.8%,.,16.6%,.
COc1ccc(NC(=O)C2CCC(N3C(=O)C4C5C=CC(C5)C4C3=O)CC2)cc1 (stereo not drawn),3.0%,28.5%[38.3 µM],-10.9%,7.94µM*,-2.2%
CCOC(=O)c1c(C)nc2sc3c(=O)[nH]cnc3c2c1-c1ccc(OC)cc1,-1.2%,4.7%,-3.3%,?,?
CC1(C)CC(=O)c2sc(NC(=O)C(C)(C)C)nc2C1,4.7%,-6.0%,-9.4%[46 µM],?,.
O=C1CSC2(C(=O)N(Cc3c(F)cccc3Cl)c3ccccc32)N1c1ccc(F)c(F)c1 (stereo not drawn),.,.,-21.0%[46 µM],.,.
CC(C)CC(=O)NC(=S)Nc1ccccc1C(F)(F)F,2.6%,6.6%,-14.5%,17.8µM*,?
C=CCSc1n[nH]c(-c2ccc(OCCC)cc2)n1,-2.7%,13.1%[38.3 µM],-1.7%,-4.4%,?
COc1ccccc1OCC(=O)NCCS(=O)(=O)N1CCN(c2ccccc2OC)CC1,.,.,-6.7%[46 µM],.,.
Cc1cc(C=O)c(C)n1-c1ccc(N2CCOCC2)cc1,2.7%,-0.2%,?,3.16µM*,0.2%
Cc1ccc(S(=O)(=O)NCC(=O)N(CC(=O)NCC2CCCO2)Cc2ccco2)cc1 (stereo not drawn),-0.5%,-3.9%,-1.4%[46 µM],17.8µM*,.
CC(C)=CCC/C(C)=C/CO/N=C1/C[C@@H](O)[C@@H](O)[C@@H]2[C@@H]3C(=O)N(C(C)(C)C)C(=O)[C@H]3CC[C@@H]12,.,.,.,0.0%[13.5 µM],.
